We go through 7 compounds from publication PMC5540273 (PLoS ONE, 2017).

Some test systems named below: MRCKA; MST1R; MST4; MTOR; MUSK; MYLK2; MYLK4; MYLK; MYO3A; MYO3B; NDR2; NEK10; NEK11; NEK1; NEK2.
Holding throughout (conditions): concentration: 1 μM, replicates: in singlicate; n = 1
A further assay deals with T1, MRCKB.
T1 construct: gene CDC42BPB

A further assay has as its system T2, MST1.
T2 construct: gene STK4

The test system of a further assay is T3, MST2.
T3 construct: gene STK3

The test system of the next assay is T4, MST3.
T4 construct: gene STK24

For a further assay, the system named is T5, NDR1.
T5 construct: gene STK38
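Further: KINOMEscan kinase panel screen.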

For the compound `CCn1c(-c2ccncc2)nc2cnccc21` [SB-735216], the “%Inh” value is on record as 23% with MRCKA; 0% in the assay with MRCKB; 27% in the assay on MST1R; 0% in the assay on MST1; 0% with MST2; 0% in the assay with MST3. Further, the “%Inh” value in the assay with MST4 worked out at 13%; with MTOR, 0%; in the assay with MUSK, 5%; in the assay with MYLK2, 15%; with MYLK4, 0%; in the assay on MYLK it was 24%. The “%Inh” value in the assay on MYO3A is reported as 19%; in the assay with MYO3B, 0%; in the assay on NDR1, 28%; in the assay on NDR2, 0%; with NEK10, 0%; in the assay on NEK11, 51%. In addition, the “%Inh” value was determined as 0% in the assay with NEK1 and 8% in the assay with NEK2.

As to `Cn1cc(-c2ccc3c(c2)CCN3C(=O)Cc2cccc(C(F)(F)F)c2)c2c(N)ncnc21` [GSK2606414], the “%Inh” value turned out to be 0% in the assay with MRCKA; 0% with MRCKB; 6% in the assay on MST1R; 14% with MST1; 0% with MST2; 0% in the assay on MST3. In addition, the “%Inh” value in the assay with MST4 amounted to 0%; in the assay with MTOR, 0%; in the assay with MUSK, 6%; in the assay with MYLK2, 24%; with MYLK4 it was 0%; with MYLK, 1%. The “%Inh” value in the assay on MYO3A stood at 0%; in the assay on MYO3B, 7%; with NDR1, 0%; in the assay on NDR2, 0%; in the assay on NEK10, 18%; in the assay on NEK11 it was 14%. In addition, the results for the “%Inh” value in the assay with NEK1 and in the assay with NEK2 were 0% and 15%, respectively.

Regarding `CCC(CC)(CC)n1cnc2c(N)ncnc21` [SKF-97620], the “%Inh” value in the assay on MRCKA was determined as 0%; with MRCKB it was 13%; in the assay on MST1R, 0%; in the assay with MST1, 6%; in the assay on MST2 it was 7%; in the assay on MST3, 10%. The “%Inh” value is on record as 30% in the assay on MST4; 14% with MTOR; 11% with MUSK; 19% with MYLK2; 0% with MYLK4; 0% with MYLK. Also, the “%Inh” value was 0% in the assay on MYO3A; 35% in the assay on MYO3B; 42% in the assay with NDR1; 16% in the assay with NDR2; 65% in the assay with NEK10; 0% in the assay on NEK11. The “%Inh” value in the assay with NEK1 and in the assay with NEK2 was 0% throughout.

In the case of `FC(F)(F)c1ccc(-c2cc(-c3c[nH]nc3-c3ccccn3)ccn2)cc1` [GW599550], the “%Inh” value with MRCKA is on record as 19%; with MRCKB, 0%; with MST1R, 33%; in the assay with MST1, 17%; in the assay with MST2, 8%; in the assay on MST3 it was 8%. Also, the “%Inh” value in the assay with MST4 is listed as 0%; in the assay on MTOR, 13%; in the assay on MUSK it was 14%; in the assay with MYLK2 it was 13%; with MYLK4, 1%; in the assay on MYLK it was 21%. Also, the “%Inh” value in the assay on MYO3A is on record as 27%; in the assay on MYO3B, 0%; with NDR1, 22%; with NDR2 it was 9%; in the assay with NEK10 it was 17%; in the assay on NEK11, 24%. In addition, the “%Inh” value with NEK1 amounted to 9%; with NEK2, 1%.

Consider `COc1ccc(-c2oc3ncnc(N)c3c2-c2ccc(OC)cc2)cc1` [SB-589132], for which the “%Inh” value with MRCKA was 0%; in the assay with MRCKB, 0%; in the assay with MST1R it was 46%; in the assay on MST1, 7%; with MST2, 0%; in the assay with MST3, 0%. For the same compound, the “%Inh” value in the assay on MST4 worked out at 0%; with MTOR, 75%; in the assay on MUSK, 17%; in the assay on MYLK2, 0%; in the assay on MYLK4, 9%; with MYLK it was 18%. For the same compound, the “%Inh” value in the assay with MYO3A is on record as 25%; in the assay with MYO3B, 0%; with NDR1, 15%; with NDR2, 37%; in the assay on NEK10, 49%; with NEK11, 45%. Moreover, the results for the “%Inh” value with NEK1 and with NEK2 were 9% and 5%, respectively.

On to `Cc1ccc(NC(=O)c2cccc(C#N)c2)cc1-c1ccc(C(=O)Nc2ccncc2)cc1` [GSK1398463], for which the “%Inh” value was 3% in the assay on MRCKA; 8% with MRCKB; 38% in the assay on MST1R; 0% with MST1; 0% in the assay on MST2; 0% in the assay with MST3. In addition, the “%Inh” value is on record as 0% in the assay on MST4; 4% in the assay with MTOR; 10% in the assay with MUSK; 26% with MYLK2; 7% in the assay with MYLK4; 14% with MYLK. Moreover, the “%Inh” value in the assay on MYO3A was determined as 0%; in the assay on MYO3B, 0%; in the assay on NDR1, 0%; in the assay with NDR2, 0%; in the assay on NEK10, 1%; in the assay on NEK11, 0%. For the same compound, the “%Inh” value in the assay on NEK1 was 27%; with NEK2 it was 28%.

As for `CS(=O)(=O)CCNCc1nc(-c2ccc3ncnc(Nc4ccc(OCc5cccc(F)c5)c(Cl)c4)c3c2)cs1.Cl` [GW583340], the “%Inh” value with MRCKA was found to be 0%; in the assay with MRCKB, 0%; in the assay on MST1R, 38%; with MST1, 0%; in the assay with MST2 it was 8%; with MST3 it was 15%. The “%Inh” value in the assay on MST4 amounted to 0%; in the assay on MTOR it was 4%; in the assay on MUSK, 0%; in the assay on MYLK2 it was 0%; in the assay with MYLK4, 4%; in the assay with MYLK, 1%. The “%Inh” value with MYO3A is 34%; in the assay with MYO3B, 0%; in the assay on NDR1, 0%; in the assay with NDR2, 15%; in the assay on NEK10 it was 0%; in the assay with NEK11, 0%. The “%Inh” value in the assay with NEK1 is 0%; in the assay on NEK2, 16%.
